# Where a name gives a salt, the structure may show the parent alone.
# System: Saccharomyces cerevisiae
# Experiment: fraction of cells in G1 phase (DNA content, flow cytometry); higher = more cells with unreplicated DNA (G1 delay)
# Conditions: temperature: 30 C; YPD; JTY2953 pdr5 snq2 (sensitized); drug added to: cultures diluted from stationary phase; 6-7 h
# In short: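 S. cerevisiae in YPD at 30°C was treated with library drugs, with DMSO-only wells as reference. Sensitized JTY2953 cultures diluted 1∶200 from overnight received a final 20 µg/ml and were fixed after 6–7 h; other runs dosed dividing JTY2953 (fixed 6 h later) or BY4741 (4.33 h later). Ethanol-fixed cells were stained with SYTOX Green and 10,000 events read by flow cytometry. G1 fraction is the Dean-Jett-Fox G1 peak area over G1 plus G2/M areas.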
compound,measurement,value
CCCCc1ncc(/C=C(\Cc2cccs2)C(=O)O)n1Cc1ccc(C(=O)O)cc1 [Eprosartan] (47.1117 µM),fraction of cells in G1 phase,0.493
CC(c1cc2ccccc2s1)N(O)C(N)=O (configuration not stated) [Zileuton] (84.6401 µM),fraction of cells in G1 phase,0.53
CC(=O)SCC(Cc1ccccc1)C(=O)NCC(=O)OCc1ccccc1 (configuration not stated) [Racecadotril] (51.8826 µM),fraction of cells in G1 phase,0.509
CO/N=C(\C(=O)N[C@@H]1C(=O)N2C(C(=O)[O-])=C(C[N+]3(C)CCCC3)CS[C@H]12)c1csc(N)n1 [Cefepime] (41.6174 µM),fraction of cells in G1 phase,0.504
O=C(O)COCCN1CCN(C(c2ccccc2)c2ccc(Cl)cc2)CC1 (configuration not stated) [Cetirizine 2HCl] (43.3088 µM),fraction of cells in G1 phase,0.492
O=C(O)c1ccccc1Nc1cccc(C(F)(F)F)c1 [Flufenamic acid] (71.1145 µM),fraction of cells in G1 phase,0.582
CN1C2CCCC1CC(NC(=O)c1nn(C)c3ccccc13)C2 (configuration not stated) [Granisetron] (64.0168 µM),fraction of cells in G1 phase,0.486
N=C(N)NC(=N)N1CCOCC1 [Moroxydine HCl] (96.3092 µM),fraction of cells in G1 phase,0.496
O=C(CCCN1CCC(O)(c2cccc(C(F)(F)F)c2)CC1)c1ccc(F)cc1 [Trifluperidol 2HCl] (48.8487 µM),fraction of cells in G1 phase,0.563
CC(Oc1c(Cl)cccc1Cl)C1=NCCN1 (configuration not stated) [Lofexidine] (77.1792 µM),fraction of cells in G1 phase,0.483
CC(=O)O[C@]1(C(C)=O)CC[C@H]2[C@@H]3C=C(Cl)C4=CC(=O)CC[C@]4(C)[C@H]3CC[C@@]21C [Chlormadinone acetate] (44.5442 µM),fraction of cells in G1 phase,0.577
CCCOc1ccc2[nH]c(NC(=O)OC)nc2c1 [Oxibendazole] (80.2338 µM),fraction of cells in G1 phase,0.481

# — the supplement of paper PMC3342239
